DT40 TDP1 CPT – growth inhibition of DT40 Tdp1-/-;hTDP1 cells with camptothecin (screen for TDP1 inhibitors); chicken DT40 Tdp1-/-;hTDP1 cells + 20 nM CPT, ATP luminescence, 48 h; AID 686979; actives 12% (n = 420,000); Potency, µM (doses to about 46.2 µM), for the others: at the top dose activity change, negative = growth inhibition, actives largely listed as inhibitors; also: potency is read from the fitted curve at half-maximal effect; % is scaled to controls: 0 for no effect and ±100 for the full control effect; nearly all actives have a fitted effect of over 55% in size
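Cell growth measured by CellTiter-Glo luminescence after a minimum 48 h, 37 C compound exposure with 20 nM CPT in Tdp1-knockout DT40 cells stably expressing hTDP1, seeded 400/well; qHTS titration format.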
IL-1B inflam inh – blocks inflammasome-driven IL-1 beta release. activity change, % at 57.5 µM. THP-1 LPS/ATP IL-1B secretion, AlphaLISA, 16 h; active compounds read low. actives 4.7% (n = 360,000); in the data active = activity change below about -50%; inconclusive = mostly about -30% to -49%; also: % is scaled to controls: 0 for no effect and ±100 for the full control effect
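Secreted IL-1B measured by AlphaLISA bead assay after 16 h compound exposure of THP-1 cells; compounds (final up to 57.5 uM) added 1 h before LPS (250 ng/mL) and ATP (1.25 mM) stimulation; lower signal means less secretion.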
D3 antag – blocks the human D3 dopamine receptor. P35462. D3R cells, DiscoveRx beta-arrestin luminescence, antagonist mode; active compounds read low. max response, negative = inhibition, %. actives 2.5% (n = 360,000). AID 652054; in the data active = max response below about -50%; inconclusive = no clear call, values can overlap the other calls; also: % is scaled to controls: 0 for no effect and ±100 for the full control effect
Target sequence (P35462 whole entry, looked up): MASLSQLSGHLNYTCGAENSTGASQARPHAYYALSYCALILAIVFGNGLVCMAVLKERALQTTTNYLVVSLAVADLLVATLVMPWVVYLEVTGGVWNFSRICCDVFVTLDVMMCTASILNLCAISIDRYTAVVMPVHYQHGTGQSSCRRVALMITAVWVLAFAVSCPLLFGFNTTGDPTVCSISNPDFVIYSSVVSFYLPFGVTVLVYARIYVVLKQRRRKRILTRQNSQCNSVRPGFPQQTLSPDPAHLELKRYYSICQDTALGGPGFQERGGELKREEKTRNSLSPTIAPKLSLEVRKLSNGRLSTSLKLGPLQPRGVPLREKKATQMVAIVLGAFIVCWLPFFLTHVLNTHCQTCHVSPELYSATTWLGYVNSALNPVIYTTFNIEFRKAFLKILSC
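Cells plated overnight at 1500 cells/well, then exposed to library compounds with dopamine controls for 90 minutes at 37 degrees C. DiscoveRx reagent added for 30–60 minutes at room temperature; luminescence read, quantitative HTS format.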
D3 ag – D3 dopamine receptor (human) agonism; D3R DiscoveRx beta-arrestin cells, luminescence, 90 min; max activation, %; actives 0.58% (n = 410,000); AID 652048; in the data active = max activation above about 30%; also: 0% is about no effect
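Agonist-mode cell screen: cells plated at 1500/well and incubated overnight at 37 °C, then exposed to library compounds for 90 min at 37 °C. Detection reagent was added for 30–60 min at room temperature, and luminescence was read.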
DT40 TDP1 no CPT – qHTS for Inhibitors of human tyrosyl-DNA phosphodiesterase 1 (TDP1): qHTS in cells in absence of CPT | DT40 Tdp1-/- hTDP1 cells, no CPT, ATP luminescence, 48 h | Potency, µM (series often up to 46.2 µM), inactives show top-dose activity change, negative = growth inhibition, actives largely listed as inhibitors | actives 15% (n = 420,000) | AID 686978, 2013; also: potency is read from the fitted curve at half-maximal effect; % is scaled to controls: 0 for no effect and ±100 for the full control effect; nearly all actives have a fitted effect of over 55% in size
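Compound effects on proliferation are scored in DT40 Tdp1-/-;hTDP1 cells in the absence of CPT. ATP levels (CellTiter-Glo luminescence) are recorded after a ≥48 hr, 37 °C incubation.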
ClpP mod – qHTS Assay for Activators of ClpP | Potency, µM (doses to about 57.5 µM), without a hit: top-dose activity change, negative = active | ATP-dependent Clp protease proteolytic subunit (Bacillus subtilis (strain 168)), P80244 | purified B. subtilis ClpP, FRET peptide cleavage, 20 min | actives 1.9% (n = 340,000); active = well fitted falling curve with a large enough effect; inconclusive = small, poorly fitted or top-dose-only effect; inactive = no such curve, though single readings can be large or run the other way; also: potency is read from the fitted curve at half-maximal effect; the source files actives as falling curves though it sought activators and does not explain the sign; nearly all actives have a fitted effect of over 65% in size
Target sequence (P80244 whole entry, looked up): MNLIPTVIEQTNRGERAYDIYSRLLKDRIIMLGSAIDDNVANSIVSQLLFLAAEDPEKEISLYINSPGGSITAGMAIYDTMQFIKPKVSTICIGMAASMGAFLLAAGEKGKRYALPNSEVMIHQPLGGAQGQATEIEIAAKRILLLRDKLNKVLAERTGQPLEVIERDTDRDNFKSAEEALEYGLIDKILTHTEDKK
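Purified B. subtilis ClpP, 10 microg/mL final in Tris/HCl pH8 with KCl, BSA, glycerol and Tween-20, cleaved an Abz/nitrotyrosine-quenched decapeptide. Fluorescence (ex 320, em 430) was read at 0 and 20 min at room temperature. Delta was normalized to 5.8 microM ADEP and DMSO/no-enzyme controls.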
Starred values were filed as active, the others as inactive. A selection: hits, their analogues and other compounds. The true share with any hit is near 21%. Unless noted, calls follow the shape of the dose curve; as a rule, active = well fitted inhibition curve with a large enough effect; inconclusive = small, poorly fitted or top-dose-only effect; inactive = flat fitted curve, though single readings scatter.

`Cc1nn(C(C)C)c(C)c1CN1CCC(C(=O)Nc2cccc(-c3cccc(F)c3)c2)CC1` gave DT40 TDP1 CPT 23µM*, IL-1B inflam inh -52*, D3 antag -53*, D3 ag -19, DT40 TDP1 no CPT inconclusive and ClpP mod 1%.
Screening O=C1C=C(c2ccccc2)CC(c2ccc(F)cc2)C1 (centres undefined) returned DT40 TDP1 CPT inconclusive, IL-1B inflam inh -1, D3 antag 18, D3 ag -10, DT40 TDP1 no CPT inconclusive and ClpP mod 2%.
Screening CC1Oc2ccccc2C=C1/C=N/NC(=O)c1ccccc1O (centres undefined) returned DT40 TDP1 CPT inconclusive, IL-1B inflam inh inconclusive, D3 antag 2, D3 ag 13, DT40 TDP1 no CPT inconclusive and ClpP mod 0%.
Cc1ccsc1C(=O)NCCc1c[nH]c2ccccc12 was read as DT40 TDP1 CPT inconclusive, IL-1B inflam inh -15, D3 antag -10, D3 ag 2, DT40 TDP1 no CPT 4% and ClpP mod 0%.
Screening Cc1ccc(OC(=O)c2ccccc2)cc1C returned DT40 TDP1 CPT -1%, IL-1B inflam inh -3, D3 antag -5, D3 ag 5, DT40 TDP1 no CPT 5% and ClpP mod 28µM*.
For O=C(O)CCn1c(=O)c2cccn2c2cccnc21 the results were DT40 TDP1 CPT -7%, D3 ag 7, DT40 TDP1 no CPT 0% and ClpP mod 5%.
COc1ccc(/C=N/NC(=S)Nc2ccccc2)cc1COc1ccc(Br)cc1 was read as DT40 TDP1 CPT 15µM*, IL-1B inflam inh 39, D3 antag 1, D3 ag -3, DT40 TDP1 no CPT inconclusive and ClpP mod -2%.
N#Cc1ccc(NC(=O)Nc2cccc(C#N)c2)cc1 was read as DT40 TDP1 CPT 6.5µM*, IL-1B inflam inh -11, D3 antag -3, D3 ag 0, DT40 TDP1 no CPT 6.5µM* and ClpP mod -2%.
For CC(C)(CO)CNc1ccn2nccc2n1 the results were DT40 TDP1 CPT 13µM*, IL-1B inflam inh -79*, D3 antag inconclusive, D3 ag -11, DT40 TDP1 no CPT inconclusive and ClpP mod inconclusive.
Screening CCCCn1nnnc1C(c1ccccc1)N1CCN(c2ccc(C(F)(F)F)cn2)CC1 (centres undefined) returned DT40 TDP1 CPT inconclusive, IL-1B inflam inh inconclusive, D3 antag 5, D3 ag -1, DT40 TDP1 no CPT 18µM* and ClpP mod inconclusive.
For CCCOc1ccc(-c2nn(-c3ccccc3)cc2/C=C2\SC(N)=NC2=O)cc1 the results were DT40 TDP1 CPT 1%, IL-1B inflam inh 25, D3 antag 16, D3 ag 1 and DT40 TDP1 no CPT 27%.
For CC(=O)Oc1ccc2c(c1)C(=O)CCCCCC(=O)O2 the results were DT40 TDP1 CPT -7%, IL-1B inflam inh 0, D3 antag -70*, D3 ag 0, DT40 TDP1 no CPT -1% and ClpP mod 12%.
For COc1ccccc1-c1nnc2sc(COc3ccc(Cl)cc3)nn12 the results were DT40 TDP1 CPT inconclusive, IL-1B inflam inh -86*, D3 antag -52*, D3 ag 1, DT40 TDP1 no CPT 16µM* and ClpP mod -3%.
Screening COc1ccc(CCNC(=O)c2cc(-c3ccc(C)cc3)nc3n[nH]c(-c4ccc(F)cc4)c23)cc1OC returned DT40 TDP1 CPT -16%, D3 ag -12, DT40 TDP1 no CPT -23% and ClpP mod -2%.
For Cc1ccc2ncnc(Oc3ncccc3NC(=O)C(C)(C)C)c2c1 the results were DT40 TDP1 CPT 1%, IL-1B inflam inh 20, D3 antag 4, D3 ag 2 and DT40 TDP1 no CPT -9%.
For COc1cccc(C(C(=O)NCc2ccccc2)N2CCN(c3ccccc3F)CC2)c1OC (centres undefined) the results were DT40 TDP1 CPT 21µM*, IL-1B inflam inh -26, D3 antag 6, D3 ag 2, DT40 TDP1 no CPT 16µM* and ClpP mod 0%.
For COc1cccc(C(=O)N2CCC2(C)C(=O)NC(C)C)c1 (centres undefined) the results were DT40 TDP1 CPT -12%, IL-1B inflam inh 29, D3 antag 0, D3 ag -5, DT40 TDP1 no CPT inconclusive and ClpP mod 0%.
Screening CN(C)C(=O)CN1CCN(c2nc3nonc3nc2N2CCCCC2)CC1 returned DT40 TDP1 CPT -15%, IL-1B inflam inh -17, D3 antag -19, D3 ag -8 and DT40 TDP1 no CPT inconclusive.
O=C(NCc1ccncc1)C(=O)NCC1OCCN1S(=O)(=O)c1ccc(F)cc1 (centres undefined) was read as DT40 TDP1 CPT 6%, IL-1B inflam inh 32, D3 antag 6, D3 ag 2, DT40 TDP1 no CPT 8% and ClpP mod -1%.
`O=C(c1cccs1)c1c[nH]cc1-c1ccccc1` gave DT40 TDP1 CPT -6%, IL-1B inflam inh -57*, D3 antag -18, D3 ag 4 and DT40 TDP1 no CPT -20%.
`CCCCCC(=O)NNC(=S)NC(C)=O` gave DT40 TDP1 CPT inconclusive, IL-1B inflam inh 16, D3 antag -11, D3 ag -7 and DT40 TDP1 no CPT 18µM*.
Screening Cc1ccc(N2CC(NC(=O)c3cccs3)CC2=O)cc1 (centres undefined) returned DT40 TDP1 CPT -3%, D3 ag -8, DT40 TDP1 no CPT -16% and ClpP mod 0%.
N#Cc1c(NC(=O)c2ccc(-c3ccccc3[N+](=O)[O-])o2)sc2c1CCCC2 was read as DT40 TDP1 CPT -29%, IL-1B inflam inh inconclusive, D3 antag -117*, D3 ag -14, DT40 TDP1 no CPT inconclusive and ClpP mod -4%.
`O=C(Nc1ccn(CCCNCC(c2ccccc2)c2ccccc2)c(=O)n1)OCc1ccccc1` gave DT40 TDP1 CPT inconclusive, IL-1B inflam inh inconclusive, D3 antag -30, D3 ag -8, DT40 TDP1 no CPT 23µM* and ClpP mod 1%.
O=C(Nc1sc2c(c1C(=O)NCC1CCCO1)CCC2)c1cc(=O)c2cc(Cl)ccc2o1 (centres undefined) was read as DT40 TDP1 CPT 9%, D3 ag 6, DT40 TDP1 no CPT inconclusive and ClpP mod -1%.

Assay outcomes (PubChem)
